Source: PubChem (National Center for Advancing Translational Sciences (NCATS))
KB-3-1 tox: kills parental KB-3-1 adenocarcinoma cells. Potency, µM (highest dose often 46.1 µM), usual class: cytotoxic. 1.4% of 400,000 active. AID 1347075. KB-3-1 viability, CellTiter-Glo ATP luminescence, 72 h; note: % is set by controls: 0 for no effect and ±100 for the full control effect; nearly all actives have a fitted effect of over 60% in size
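Here the drug-naive KB-3-1 line serves as comparator for MDR sub-line selectivity; cells received compound titrations, 72 h at 37 °C, then CellTiter-Glo readout.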
ELG1 repair inh: blocks ELG1-dependent DNA repair in HEK293T cells. HEK293T ELG1-luciferase reporter, luminescence, 16 h; DNA damage induced by 5-fluorouridine. Potency, µM (doses to about 46.1 µM), for inactives: top-dose activity change, negative = inhibition, hits mostly inhibitors. 2.3% of 330,000 active; note: % is set by controls: 0 for no effect and ±100 for the full control effect; nearly all actives have a fitted effect of over 55% in size
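5-Fluorouridine DNA damage + compound/DMSO, 2,000 cells/well, 16 h, 37 °C/5% CO2. ONE-Glo, 30 min RT, luminescence. Readout = decrease in reporter signal.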
KB-V1 MDR tox: KB-V1 MDR subline cytotoxicity. KB-V1 MDR cells viability, CellTiter-Glo, 72 h. Potency, µM (top dose mostly 46.1 µM), actives largely listed as cytotoxic. 3.4% of 400,000 active; note: % is set by controls: 0 for no effect and ±100 for the full control effect; nearly all actives have a fitted effect of over 60% in size
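Cytotoxicity toward P-gp-expressing KB-V1 cells was determined as loss of CellTiter-Glo luminescence after 72 h at 37 degrees C. Compounds were tested in quantitative HTS format across a concentration range, with curves fitted to normalized data.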
MCF10A rereplic: induces DNA re-replication in MCF 10a normal breast cells | Potency, µM (doses to about 46.1 µM), inactives show top-dose activity, positive = re-replication, hits mostly activators | 2.9% of 350,000 active | MCF 10A DNA re-replication, Hoechst nuclear intensity, 48 h | AID 624296; note: % of control where 0% means no effect; nearly all actives have a fitted effect of over 50% in size
SW480 rerep: induces DNA re-replication in SW480 colon adenocarcinoma cells. SW480 DNA re-replication, Hoechst DNA content imaging, 48 h. Potency, µM (titrated, usually from 46.1 µM), for inactives: at the top dose re-replication activation, hits mostly activators. 1.8% of 340,000 active. AID 624297; note: % of control where 0% means no effect; nearly all actives have a fitted effect of over 55% in size
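Cells (250 per well) received 23 nL compound or DMSO by pin tool and were kept 48 hr at 37 C, 5% CO2. Nuclei were then stained with Hoechst for 40 min and scanned for DNA content.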
Active calls of the source: *; i = inactive; ? = inconclusive; · = not tested or not shown; ! = not active in a repeat; [ ] = remark or other dose. Hits are enriched below; roughly 8.1% of the tested compounds scored in any of these assays. Calls come from the whole dose curve; as a rule, active = well fitted curve in the direction sought with a large enough effect; inconclusive = small, poorly fitted or top-dose-only effect, or another doubt; inactive = no such curve, though single readings can be large; an effect the other way counts as inactive or inconclusive. Potency is the fitted concentration of half-maximal effect.

SMILES	KB-3-1 tox	ELG1 repair inh	KB-V1 MDR tox	MCF10A rereplic	SW480 rerep
CCOc1ccc(NS(=O)(=O)CC23CCC(CC2=O)C3(C)C)cc1 (configuration not stated)	i	2.4%	18.4µM*	13.4%	-9.8%
CC(C)(C)OC(=O)C[C@H]1C/C=C\C[C@@H](CC(=O)N[C@H](CO)Cc2ccccc2)C(=O)N2CCC[C@H]2COC1=O	i	?	i	12.5%	8.7%
Cc1sc2nc(CSCC(=O)Nc3ccccc3C#N)[nH]c(=O)c2c1C	i	?	20.6µM*	21.1%	6.6%
CCOC(=O)Cc1c(C)nc2c(-c3ccc(OC)c(OC)c3)c(C)nn2c1C	i	·	?	·	·
Cc1ccc(NC2=C/C(=N/S(=O)(=O)c3cccs3)c3ccccc3C2=O)cc1	2.31µM*	?	?	8.2µM*	?
O=C(Nc1ccccc1)c1ccc(-c2ccc([N+](=O)[O-])cc2)o1	?	?	i	23.1µM*	0.5%
CC(=O)c1ccc(-c2ccc([C@H]3[C@H]4C=CC[C@@H](C)[C@@H]4C(=O)N3Cc3ccccc3)c(F)c2)cc1	?	?	20.6µM*	?	-17.1%[9.22 µM]
Cc1cccc2c1-c1sc(C(=O)NCCCN3CCC(C)CC3)cc1CO2	?	18.3%	i	23.1µM*	29.1µM*
Cn1/c(=N/NC(=O)c2ccccc2F)sc2ccccc21	i	?	i	0.5%	-7.7%
COc1cccc(CN2CCN(C(=O)c3ccco3)CC2)c1	i	-9.2%	i	0.581µM*	-22.6%
O=C(CN(C(=O)C1COc2ccccc2O1)c1ccccc1)NCC1CCCO1 (configuration not stated)	i	6.0%	?	?	-1.7%
Cc1cc2ccccc2cn1	i	·	i	·	·
Clc1ccccc1C1Nc2cccc3cccc(c23)N1	i	-9.1%	i	18.3%	-12.1%
Cn1c(NCCc2ccncc2)nc2cc(-c3ccccc3)sc2c1=O	i	·	i	·	·
O=C(/C=C/c1cccc([N+](=O)[O-])c1)Nc1cccc(NC(=O)c2ccco2)c1	?	20.6µM*	?	16.4µM*	18.5%
O=P(O)(O)c1cc(-c2ccccc2)oc1-c1ccccc1	i	-8.4%	i	3.3%	-4.9%
CC(=O)N/C(=C\c1ccccc1)C(=O)OCC(=O)Nc1ccc(C)c(S(=O)(=O)N(C)C)c1	i	-13.3%	?	6.7%	5.8µM*
COc1ccc(C2=CC(=O)C[C@H](COCc3ccccc3)N(C(=O)OC(C)(C)C)O2)cc1	i	·	i	23.1µM*	-5.9%
COc1c(C(=O)Nc2ccc(Br)cn2)ccc2ccccc12	i	?	i	5.8%	1.4%
CN(/N=C/c1ccc(O)cc1O)c1nc(-c2ccccc2)cc(-c2ccccc2)n1	?	?	i	18.4µM*	?
Cc1cccc(S(=O)(=O)NC(=O)C2(C)CCN2C(=O)c2cccc(F)c2)c1 (configuration not stated)	i	·	i	·	·
COc1ccc(/C=C/C(=O)c2cc(Br)ccc2O)cc1OC	?	?	i	28.1%	-0.6%
CCc1ccccc1NS(=O)(=O)c1ccc2[nH]cc(C(=O)NC3CCCC3)c(=O)c2c1	14.6µM*!	?	?	?	-244.7%
O=C(/C=C/c1cn(-c2ccccc2)nc1-c1cccnc1)N1CCCC1	i	13µM*	i	-1.2%	-1.8%
CCOC(=O)c1c(CN(C)C)n(-c2ccccc2)c2cc(Br)c(OC)cc12	?	-0.5%	20.6µM*	?	?
SMILES	KB-3-1 tox	ELG1 repair inh	KB-V1 MDR tox	MCF10A rereplic	SW480 rerep
Cc1cccc(NC(=O)C2CCCN(S(=O)(=O)c3cccs3)C2)c1C (configuration not stated)	i	-27.5%	i	8.2%	-1.9%
Cc1ccc(S(=O)(=O)Cc2ccc(C(=O)N3CCN(c4ccc(F)cc4)CC3)o2)cc1	?	23.1µM*	?	?	?
C[C@H](NC(=O)c1nc[nH]c1C(=O)NC(c1ccccc1)c1ccccc1)C(=O)OC(C)(C)C	?	0.0%	8.2µM*	22.7%	-13.7%
CCOC(=O)c1c(-c2ccccc2Cl)csc1NC(=O)CSc1nc(C)cc(=O)[nH]1	i	0.8%	?	?	23.1µM*
CCc1ccc(Nc2nc3ccccc3nc2NS(=O)(=O)c2ccccc2)cc1	?	·	18.4µM*	·	·
COc1ccc(Cn2c(C)c(C)c(C#N)c2NC(=O)Nc2cccc(C)c2)cc1	i	16.7%	i	?	-0.4%
COc1ccccc1N1CCN(C(=O)c2ccc(Cl)c(S(=O)(=O)NCc3ccco3)c2)CC1	7.08µM*	?	12.6µM*	?	?
Cc1cc(C(=O)COC(=O)c2ccc3c(c2)NC(=O)CS3)c(C)n1CC1CCCO1 (configuration not stated)	i	?	11.6µM*	?	?
CCOC(=O)C1(CCc2ccccc2)CCN(Cc2ccc(O)cc2)CC1	i	0.8%	i	13.7%	i[1.84 µM]
Cc1cccn2c(=O)c(C=O)c(N3CCSCC3)nc12	i	-11.8%	i	-0.5%	5.8µM*
CC(C)C[C@H]1CNC(=S)N1C[C@H]1CCCN1C[C@H](Cc1ccc(O)cc1)N1C[C@H](Cc2ccccc2)N(CCc2ccccc2)C1=S	i	·	i	·	·
OC(Cc1ccccc1Br)c1ncc(-c2cccc(C(F)(F)F)c2)[nH]1 (configuration not stated)	i	·	?	·	·
N#Cc1cc(Oc2cccc3cccnc23)c(-n2nnc3ccccc32)cc1C#N	?	?	?	14.1µM*	?
O=C1CSc2ccc(C(=O)Nc3cccc(S(=O)(=O)Nc4ccc(Br)cc4)c3)cc2N1	i	13µM*	i	?	13.4%
Cc1noc(C)c1C(=O)N1CCN(S(=O)(=O)c2cccc(Cl)c2Cl)CC1	i	0.0%	i	1.8%	-3.2%
COc1cc(Cn2c3ccc(NC(=O)NCc4ccc(F)cc4)cc3c(=O)n2C)ccc1F	9.2µM*	·	i	·	·
C=CCn1c2ccccc2c(=O)c2cc(C#CC3(O)CCCCC3)ccc21	?	?	i	?	9.2µM*
O=C(NC1CC(=O)N(c2ccccc2)C1)N1CCN(C(=O)c2ccco2)CC1 (configuration not stated)	i	-3.0%	i	-1.5%	0.9%
CC(=O)N1CCc2c(sc3c2c(=O)n(-c2cc(Cl)ccc2C)c(=O)n3Cc2ccccc2F)C1	i	·	i	·	·
CC(=O)N1CCN(C(=O)CCc2nc3ccccc3c(=O)[nH]2)CC1	i	-0.2%	i	-3.2%	-14.2%
COc1cccc(-c2cc(C(F)(F)F)n3ncc(C(=O)O)c3n2)c1	i	-2.8%	i	2.1%	-5.4%
Cc1ccc(F)cc1C(=O)N1CCCC1(C)C(=O)NCC(C)C (configuration not stated)	i	·	i	·	·
CCOc1ccc(CNC(=O)c2cc3c(s2)-c2ccccc2OC3)cc1	i	·	i	·	·
CC(C)N(C(=O)Cn1c(SCC(=O)NCc2ccc3c(c2)OCO3)nc2ccccc21)C(C)C	i	-3.9%	i	?	-0.5%
COc1cccc(/C=N/N=C(\N)c2nonc2N)c1O	i	?	i	?	2.7%
